Measurements published in publication PMC11006913.

Columns and labels:
Test in all cases: PBM; 200 nM protein, PBS
Conditions in all cases: dsDNA, one strand shown
[1] = target: ALX1 (Homo sapiens, UniProt Q15699 118-204, L144V)
[2] = target: ALX1 (Homo sapiens, UniProt Q15699 118-204, L144R)
[3] = target: VAX1 (Homo sapiens, UniProt Q5SQQ9 86-172)
[4] = target: VAX1 (Homo sapiens, UniProt Q5SQQ9 86-172, T142I)
[5] = target: ALX1 (Homo sapiens, UniProt Q15699 118-204)
[6] = target: HOXA4 (Homo sapiens, UniProt Q00056 201-287, W262F)
Chain of HOXA4 (Q00056 201-287 W262F): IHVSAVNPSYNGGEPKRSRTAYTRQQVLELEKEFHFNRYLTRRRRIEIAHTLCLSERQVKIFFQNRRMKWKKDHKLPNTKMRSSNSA

[7] = target: VAX1 (Homo sapiens, UniProt Q5SQQ9 86-172, K157R)
Chain of VAX1 (Homo sapiens, UniProt Q5SQQ9 86-172, K157R) (Q5SQQ9 86-172 K157R): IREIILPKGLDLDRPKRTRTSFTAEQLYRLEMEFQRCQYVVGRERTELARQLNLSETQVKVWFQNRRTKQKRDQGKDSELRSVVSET

[8] = target: MSX2 (Homo sapiens, UniProt P35548 130-214, R199I)
Chain of MSX2 (Homo sapiens, UniProt P35548 130-214, R199I) (P35548 130-214 R199I): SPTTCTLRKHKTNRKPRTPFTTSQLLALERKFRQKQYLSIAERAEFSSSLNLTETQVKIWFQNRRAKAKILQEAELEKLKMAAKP

[9] = target: MSX2 (Homo sapiens, UniProt P35548 130-214)
Chain of MSX2 (Homo sapiens, UniProt P35548 130-214) (P35548 130-214): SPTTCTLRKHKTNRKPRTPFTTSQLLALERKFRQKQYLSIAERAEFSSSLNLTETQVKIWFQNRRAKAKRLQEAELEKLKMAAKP

[10] = target: MSX2 (Homo sapiens, UniProt P35548 130-214, F161Y)
Chain of MSX2 (Homo sapiens, UniProt P35548 130-214, F161Y) (P35548 130-214 F161Y): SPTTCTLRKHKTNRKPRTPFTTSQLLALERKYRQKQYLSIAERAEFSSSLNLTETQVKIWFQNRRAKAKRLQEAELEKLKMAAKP

[11] = target: ALX3 (Homo sapiens, UniProt O95076 139-225, N203Q)
Chain of ALX3 (Homo sapiens, UniProt O95076 139-225, N203Q) (O95076 139-225 N203Q): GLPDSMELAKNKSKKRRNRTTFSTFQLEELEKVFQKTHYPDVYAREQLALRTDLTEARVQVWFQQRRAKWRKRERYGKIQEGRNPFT

[12] = target: ALX3 (Homo sapiens, UniProt O95076 139-225)
Chain of ALX3 (Homo sapiens, UniProt O95076 139-225) (O95076 139-225): as the sequence (O95076 139-225 N203Q) above, with Q65N counted along it

[13] = target: ALX3 (Homo sapiens, UniProt O95076 139-225, L168Q)
Chain of ALX3 (Homo sapiens, UniProt O95076 139-225, L168Q) (O95076 139-225 L168Q): as the sequence (O95076 139-225 N203Q) above, with L30Q, Q65N counted along it

[14] = target: ALX3 (Homo sapiens, UniProt O95076 139-225, L168V)
Chain of ALX3 (Homo sapiens, UniProt O95076 139-225, L168V) (O95076 139-225 L168V): as the sequence (O95076 139-225 N203Q) above, with L30V, Q65N counted along it

[15] = target: ALX3 (Homo sapiens, UniProt O95076 139-225, N203S)
Chain of ALX3 (Homo sapiens, UniProt O95076 139-225, N203S) (O95076 139-225 N203S): as the sequence (O95076 139-225 N203Q) above, with Q65S counted along it

[16] = target: NKX3-2 (Homo sapiens, UniProt P78367 192-278, P234S)
Chain of NKX3-2 (Homo sapiens, UniProt P78367 192-278, P234S) (P78367 192-278 P234S): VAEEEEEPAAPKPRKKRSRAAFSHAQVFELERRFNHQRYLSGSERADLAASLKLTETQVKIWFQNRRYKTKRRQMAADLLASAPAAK

[17] = target: NKX3-2 (Homo sapiens, UniProt P78367 192-278)
Chain of NKX3-2 (Homo sapiens, UniProt P78367 192-278) (P78367 192-278): as the sequence (P78367 192-278 P234S) above, with S43P counted along it

Chain of ALX1 (Homo sapiens, UniProt Q15699 118-204) (Q15699 118-204): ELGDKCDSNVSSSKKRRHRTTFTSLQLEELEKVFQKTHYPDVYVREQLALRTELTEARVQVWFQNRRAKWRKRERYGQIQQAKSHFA
Chain of ALX1 (Homo sapiens, UniProt Q15699 118-204, L144V) (Q15699 118-204 L144V): as the sequence (Q15699 118-204) above, with L27V counted along it
Chain of VAX1 (Homo sapiens, UniProt Q5SQQ9 86-172, T142I) (Q5SQQ9 86-172 T142I): as the sequence (Q5SQQ9 86-172 K157R) above, with T57I, R72K counted along it
Chain of VAX1 (Homo sapiens, UniProt Q5SQQ9 86-172) (Q5SQQ9 86-172): as the sequence (Q5SQQ9 86-172 K157R) above, with R72K counted along it
Chain of ALX1 (Homo sapiens, UniProt Q15699 118-204, L144R) (Q15699 118-204 L144R): as the sequence (Q15699 118-204) above, with L27R counted along it

Which results are given for CTAATGAA?
binding signal [1]: 10.6 upbm affinity estimate (log intensity, higher = more binding, comparable within an allelic series); binding signal [2]: 10.2 upbm affinity estimate (log intensity, higher = more binding, comparable within an allelic series); binding signal [3]: 12.7 upbm affinity estimate (log intensity, higher = more binding, comparable within an allelic series); binding signal [4]: 12.4 upbm affinity estimate (log intensity, higher = more binding, comparable within an allelic series); binding signal [5]: 11.1 upbm affinity estimate (log intensity, higher = more binding, comparable within an allelic series); binding signal [6]: 11.5 upbm affinity estimate (log intensity, higher = more binding, comparable within an allelic series); binding signal [7]: 12.4 upbm affinity estimate (log intensity, higher = more binding, comparable within an allelic series)

With GATGTTTA as the sequence, how does the binding signal [8] read?
Its binding signal is 10.5 upbm affinity estimate (log intensity, higher = more binding, comparable within an allelic series).

What about the binding signal [9] of the same sequence?
The binding signal was 10.9 upbm affinity estimate (log intensity, higher = more binding, comparable within an allelic series).

What about the binding signal [10] of the same sequence?
The binding signal was 10.8 upbm affinity estimate (log intensity, higher = more binding, comparable within an allelic series).

How did the binding signal [8] turn out when GGACGGGA was run?
The binding signal was 9.67 upbm affinity estimate (log intensity, higher = more binding, comparable within an allelic series).

What about the binding signal [9] of the same sequence?
Its binding signal is 9.5 upbm affinity estimate (log intensity, higher = more binding, comparable within an allelic series).

What about the binding signal [10] of the same sequence?
The binding signal was 9.6 upbm affinity estimate (log intensity, higher = more binding, comparable within an allelic series).

With CCTACGCC as the sequence, how does the binding signal [1] read?
Its binding signal is 6.43 upbm affinity estimate (log intensity, higher = more binding, comparable within an allelic series).

What about the binding signal [2] of the same sequence?
Its binding signal is 6.36 upbm affinity estimate (log intensity, higher = more binding, comparable within an allelic series).

And the binding signal [5]?
Its binding signal is 6.5 upbm affinity estimate (log intensity, higher = more binding, comparable within an allelic series).

GCGGAGCC was tested. Which binding signal [1] did it give?
The binding signal was 6.64 upbm affinity estimate (log intensity, higher = more binding, comparable within an allelic series).

And the binding signal [2]?
Its binding signal is 6.35 upbm affinity estimate (log intensity, higher = more binding, comparable within an allelic series).

What about the binding signal [3] of the same sequence?
Its binding signal is 7.22 upbm affinity estimate (log intensity, higher = more binding, comparable within an allelic series).

And the binding signal [4]?
The binding signal was 7.36 upbm affinity estimate (log intensity, higher = more binding, comparable within an allelic series).

And the binding signal [5]?
The binding signal was 6.57 upbm affinity estimate (log intensity, higher = more binding, comparable within an allelic series).

And the binding signal [7]?
Its binding signal is 7.24 upbm affinity estimate (log intensity, higher = more binding, comparable within an allelic series).

Which results are given for AAACAATA?
binding signal [1]: 8.22 upbm affinity estimate (log intensity, higher = more binding, comparable within an allelic series); binding signal [2]: 8.34 upbm affinity estimate (log intensity, higher = more binding, comparable within an allelic series); binding signal [3]: 9.16 upbm affinity estimate (log intensity, higher = more binding, comparable within an allelic series); binding signal [4]: 8.8 upbm affinity estimate (log intensity, higher = more binding, comparable within an allelic series); binding signal [5]: 8.26 upbm affinity estimate (log intensity, higher = more binding, comparable within an allelic series); binding signal [7]: 8.82 upbm affinity estimate (log intensity, higher = more binding, comparable within an allelic series)

With GTCCAGAC as the sequence, how does the binding signal [1] read?
The binding signal was 6.53 upbm affinity estimate (log intensity, higher = more binding, comparable within an allelic series).

What about the binding signal [2] of the same sequence?
Its binding signal is 6.49 upbm affinity estimate (log intensity, higher = more binding, comparable within an allelic series).

What about the binding signal [5] of the same sequence?
The binding signal was 6.42 upbm affinity estimate (log intensity, higher = more binding, comparable within an allelic series).

Which results are given for AGAGCGCC?
binding signal [1]: 6.46 upbm affinity estimate (log intensity, higher = more binding, comparable within an allelic series); binding signal [11]: 7.79 upbm affinity estimate (log intensity, higher = more binding, comparable within an allelic series); binding signal [2]: 6.49 upbm affinity estimate (log intensity, higher = more binding, comparable within an allelic series); binding signal [12]: 7.87 upbm affinity estimate (log intensity, higher = more binding, comparable within an allelic series); binding signal [13]: 7.76 upbm affinity estimate (log intensity, higher = more binding, comparable within an allelic series); binding signal [14]: 7.79 upbm affinity estimate (log intensity, higher = more binding, comparable within an allelic series); binding signal [5]: 6.45 upbm affinity estimate (log intensity, higher = more binding, comparable within an allelic series); binding signal [15]: 7.78 upbm affinity estimate (log intensity, higher = more binding, comparable within an allelic series)

CATACTAA was tested. Which binding signal [8] did it give?
The binding signal was 10.4 upbm affinity estimate (log intensity, higher = more binding, comparable within an allelic series).

And the binding signal [9]?
The binding signal was 10.7 upbm affinity estimate (log intensity, higher = more binding, comparable within an allelic series).

What about the binding signal [10] of the same sequence?
Its binding signal is 10.6 upbm affinity estimate (log intensity, higher = more binding, comparable within an allelic series).

Which results are given for CCTGAGCC?
binding signal [8]: 9.54 upbm affinity estimate (log intensity, higher = more binding, comparable within an allelic series); binding signal [9]: 9.53 upbm affinity estimate (log intensity, higher = more binding, comparable within an allelic series); binding signal [10]: 9.53 upbm affinity estimate (log intensity, higher = more binding, comparable within an allelic series)

Which results are given for AATTTTTA?
binding signal [8]: 11.1 upbm affinity estimate (log intensity, higher = more binding, comparable within an allelic series); binding signal [9]: 11.9 upbm affinity estimate (log intensity, higher = more binding, comparable within an allelic series); binding signal [10]: 11.6 upbm affinity estimate (log intensity, higher = more binding, comparable within an allelic series)

Which binding signal [1] does the source give for AGGCCGGG here?
Its binding signal is 6.61 upbm affinity estimate (log intensity, higher = more binding, comparable within an allelic series).

And the binding signal [2]?
Its binding signal is 6.52 upbm affinity estimate (log intensity, higher = more binding, comparable within an allelic series).

What about the binding signal [3] of the same sequence?
Its binding signal is 6.99 upbm affinity estimate (log intensity, higher = more binding, comparable within an allelic series).

And the binding signal [4]?
Its binding signal is 7.01 upbm affinity estimate (log intensity, higher = more binding, comparable within an allelic series).

And the binding signal [5]?
The binding signal was 6.54 upbm affinity estimate (log intensity, higher = more binding, comparable within an allelic series).

What about the binding signal [7] of the same sequence?
Its binding signal is 7.01 upbm affinity estimate (log intensity, higher = more binding, comparable within an allelic series).

How did the binding signal [1] turn out when ACATAATA was run?
Its binding signal is 9.56 upbm affinity estimate (log intensity, higher = more binding, comparable within an allelic series).

And the binding signal [2]?
The binding signal was 9.39 upbm affinity estimate (log intensity, higher = more binding, comparable within an allelic series).

And the binding signal [5]?
The binding signal was 9.89 upbm affinity estimate (log intensity, higher = more binding, comparable within an allelic series).

Which binding signal [8] does the source give for AGCGGCCT here?
Its binding signal is 9.45 upbm affinity estimate (log intensity, higher = more binding, comparable within an allelic series).

And the binding signal [9]?
The binding signal was 9.32 upbm affinity estimate (log intensity, higher = more binding, comparable within an allelic series).

What about the binding signal [10] of the same sequence?
The binding signal was 9.44 upbm affinity estimate (log intensity, higher = more binding, comparable within an allelic series).

How did the binding signal [1] turn out when CACCTTCG was run?
The binding signal was 6.61 upbm affinity estimate (log intensity, higher = more binding, comparable within an allelic series).

What about the binding signal [2] of the same sequence?
The binding signal was 6.38 upbm affinity estimate (log intensity, higher = more binding, comparable within an allelic series).

What about the binding signal [5] of the same sequence?
Its binding signal is 6.33 upbm affinity estimate (log intensity, higher = more binding, comparable within an allelic series).

What does the source list for CCTTGGCG?
binding signal [1]: 6.13 upbm affinity estimate (log intensity, higher = more binding, comparable within an allelic series); binding signal [2]: 6.15 upbm affinity estimate (log intensity, higher = more binding, comparable within an allelic series); binding signal [5]: 6.14 upbm affinity estimate (log intensity, higher = more binding, comparable within an allelic series)

Which binding signal [8] does the source give for ATACATAA here?
The binding signal was 11 upbm affinity estimate (log intensity, higher = more binding, comparable within an allelic series).

What about the binding signal [9] of the same sequence?
Its binding signal is 11.6 upbm affinity estimate (log intensity, higher = more binding, comparable within an allelic series).

What about the binding signal [10] of the same sequence?
The binding signal was 11.4 upbm affinity estimate (log intensity, higher = more binding, comparable within an allelic series).

Which binding signal [8] does the source give for CAGGGCCA here?
Its binding signal is 9.52 upbm affinity estimate (log intensity, higher = more binding, comparable within an allelic series).

What about the binding signal [9] of the same sequence?
Its binding signal is 9.57 upbm affinity estimate (log intensity, higher = more binding, comparable within an allelic series).

What about the binding signal [10] of the same sequence?
The binding signal was 9.56 upbm affinity estimate (log intensity, higher = more binding, comparable within an allelic series).

For AGGCAAAT, which binding signal [1] is on record?
Its binding signal is 8.05 upbm affinity estimate (log intensity, higher = more binding, comparable within an allelic series).

And the binding signal [2]?
The binding signal was 7.93 upbm affinity estimate (log intensity, higher = more binding, comparable within an allelic series).

What about the binding signal [5] of the same sequence?
The binding signal was 8.18 upbm affinity estimate (log intensity, higher = more binding, comparable within an allelic series).

Which results are given for CTCTTGGC?
binding signal [1]: 6.39 upbm affinity estimate (log intensity, higher = more binding, comparable within an allelic series); binding signal [2]: 6.52 upbm affinity estimate (log intensity, higher = more binding, comparable within an allelic series); binding signal [16]: 11.6 upbm affinity estimate (log intensity, higher = more binding, comparable within an allelic series); binding signal [5]: 6.47 upbm affinity estimate (log intensity, higher = more binding, comparable within an allelic series); binding signal [17]: 11.7 upbm affinity estimate (log intensity, higher = more binding, comparable within an allelic series)

For AGCCACAG, which binding signal [1] is on record?
Its binding signal is 6.62 upbm affinity estimate (log intensity, higher = more binding, comparable within an allelic series).

And the binding signal [2]?
The binding signal was 6.52 upbm affinity estimate (log intensity, higher = more binding, comparable within an allelic series).

What about the binding signal [5] of the same sequence?
Its binding signal is 6.67 upbm affinity estimate (log intensity, higher = more binding, comparable within an allelic series).

What does the source list for TCTGTTAA?
binding signal [1]: 8.7 upbm affinity estimate (log intensity, higher = more binding, comparable within an allelic series); binding signal [2]: 8.61 upbm affinity estimate (log intensity, higher = more binding, comparable within an allelic series); binding signal [5]: 9.01 upbm affinity estimate (log intensity, higher = more binding, comparable within an allelic series)

How did the binding signal [1] turn out when CTGGGCGA was run?
Its binding signal is 6.34 upbm affinity estimate (log intensity, higher = more binding, comparable within an allelic series).

And the binding signal [2]?
The binding signal was 6.37 upbm affinity estimate (log intensity, higher = more binding, comparable within an allelic series).

What about the binding signal [5] of the same sequence?
Its binding signal is 6.87 upbm affinity estimate (log intensity, higher = more binding, comparable within an allelic series).

For CGTATAAG, which binding signal [1] is on record?
Its binding signal is 8.14 upbm affinity estimate (log intensity, higher = more binding, comparable within an allelic series).

And the binding signal [2]?
Its binding signal is 8.05 upbm affinity estimate (log intensity, higher = more binding, comparable within an allelic series).

What about the binding signal [5] of the same sequence?
Its binding signal is 8.12 upbm affinity estimate (log intensity, higher = more binding, comparable within an allelic series).

Which binding signal [1] does the source give for ATTTAGTA here?
The binding signal was 9.39 upbm affinity estimate (log intensity, higher = more binding, comparable within an allelic series).

What about the binding signal [2] of the same sequence?
The binding signal was 9.22 upbm affinity estimate (log intensity, higher = more binding, comparable within an allelic series).

And the binding signal [5]?
Its binding signal is 9.79 upbm affinity estimate (log intensity, higher = more binding, comparable within an allelic series).

Which results are given for CGGACGGA?
binding signal [1]: 6.3 upbm affinity estimate (log intensity, higher = more binding, comparable within an allelic series); binding signal [2]: 6.37 upbm affinity estimate (log intensity, higher = more binding, comparable within an allelic series); binding signal [5]: 6.28 upbm affinity estimate (log intensity, higher = more binding, comparable within an allelic series)

Which binding signal [1] does the source give for CTCCTGGA here?
Its binding signal is 6.55 upbm affinity estimate (log intensity, higher = more binding, comparable within an allelic series).

What about the binding signal [2] of the same sequence?
The binding signal was 6.53 upbm affinity estimate (log intensity, higher = more binding, comparable within an allelic series).

And the binding signal [5]?
Its binding signal is 6.48 upbm affinity estimate (log intensity, higher = more binding, comparable within an allelic series).

For CGACAGGC, which binding signal [1] is on record?
Its binding signal is 6.36 upbm affinity estimate (log intensity, higher = more binding, comparable within an allelic series).

What about the binding signal [2] of the same sequence?
The binding signal was 6.36 upbm affinity estimate (log intensity, higher = more binding, comparable within an allelic series).

What about the binding signal [5] of the same sequence?
Its binding signal is 6.15 upbm affinity estimate (log intensity, higher = more binding, comparable within an allelic series).
